The target of the first assay is ARIH1. Description: pooled miR-30 sensor sort-seq; sequence = guide strand. The following applies: shRNA.
TTAACCACTTACATTTAACAGG returned a sensor-assay potency score (higher = more potent) of -0.703. On the same count and under the same terms, with TAGCGGTTACAGTTGTACCAGG the figure was -0.854; with TTGTCTTGTACTTTCTGCTTTA, -0.218. Still for that read-out and setting: with TTACAGTAGAACAGGTACCTCT the figure was -0.0917; with TTAGGGTAGTTCAAGTAGCAGA, -0.412. In turn, TACTTTCTGCTTTATATCCTGC returned a sensor-assay potency score (higher = more potent) of 0.014. Regarding TTAACAGTCGATTGCACTCTAC, the sensor-assay potency score (higher = more potent) is -0.996. The sequence TTTAATTGCATGAGCACTCTAG showed a sensor-assay potency score (higher = more potent) of -0.104.

The next assay concerns the target ARL3. Described as above. The following applies: shRNA.
As for TTACATATATAAGAATATCGGT, the sensor-assay potency score (higher = more potent) was -0.321. The sequence TTGATGTTGAAACCCTGTGTAG came in with a sensor-assay potency score (higher = more potent) of -0.924. Same read-out and setting: with TTAGTTTTTCTTCCTCCAGTAA the figure was -0.387; with TACATATATAAGAATATCGGTA, -0.522. The same measure, in the same setting: with TTGTGATTGTACACTTTTGATG the figure was -1.36; with TTTTCAAAATAATTCTTCCAGT, -0.927; with AATTCTTCCAGTATGGTCTGAT, 0.17. The same measure, in the same setting: with ATACATTCAGTTTAAAACCTTG the figure was -0.514. Sequence TTTTGATGTTGAAACCCTGTGT returned a sensor-assay potency score (higher = more potent) of 0.456.

In the case of TTCAGATGCAAGCTGCTTCAGA, the sensor-assay potency score (higher = more potent) was -0.224.

Regarding TCTGGTGCACTTTTCAACTTGC, the sensor-assay potency score (higher = more potent) is 0.321. The same measure, in the same setting: with TTTTTCTGTCTGCACTGTCGAT the figure was -0.887. Sequence TTGTACACTTTTGATGTTGAAA came in with a sensor-assay potency score (higher = more potent) of -1.03.

In the case of TTTTCTGTCTGCACTGTCGATT, the sensor-assay potency score (higher = more potent) was -0.243. The same measure, in the same setting: with TAAGAATATCGGTATTTTCAAA the figure was -1.26; with TTGACATTTTTGCAGACCCAGT, -1.64; with TGATTGTACACTTTTGATGTTG, -0.736. The same measure, in the same setting: with AATCTTTTTCTGTCTGCACTGT the figure was -0.19; with TTTGATGTTGAAACCCTGTGTA, 0.537. Same read-out and setting: with TAATTCTTCCAGTATGGTCTGA the figure was 0.485; with AACCTTGTGATTGTACACTTTT, -0.441. TTCAGAAGAGTGGTCTTGCCAG: the sensor-assay potency score (higher = more potent) is -0.492. Sequence TTCAGTTTAAAACCTTGTGATT displayed a sensor-assay potency score (higher = more potent) of -1.5.

A further assay has as its target ARL4D. Described as above. The following applies: shRNA.
With TGGACAAACTCCTTGAACTTGA, the sensor-assay potency score (higher = more potent) was -0.891. TGGAAGGTGATGCCACGCGATC displayed a sensor-assay potency score (higher = more potent) of -1.76. The sequence AACACTAGACCGTCTGTCCGGC registered a sensor-assay potency score (higher = more potent) of -0.396. Same read-out and setting: with TACGTCTCCACAGTCCTGCAGC the figure was -0.421; with TTGTTGGCCAGCACCAGCACTG, -0.806.

Take TTCCTCTTGAGGATCATCTCAT: the sensor-assay potency score (higher = more potent) came out at 0.0255. Turning to ACACTCTGGACAAACTCCTTGA, the sensor-assay potency score (higher = more potent) is -0.682. The same measure, in the same setting: with TCGGTGTTGAAGCCTTTGGTGG the figure was -1.59; with TATAAGAGCGCCACAGTGGTCG, -0.158.

Source of the values: the OligoGym collection.
Further: reference of the scale not given here.
